Spn MK inh: inhibitors of Streptococcus pneumoniae mevalonate kinase; purified MK, PK/LDH-coupled NADH absorbance 340 nm; inhibition, % at 10 µM; 0.48% of 65,000 active; AID 555;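 active = ranked among the strongest by inhibition in the single 10 µM screen, a fixed top-ranked set picked for dose follow-up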
DPM-DC inhibit: inhibitors of Streptococcus pneumoniae diphosphomevalonate decarboxylase; calls only at 10 µM; purified DPM-DC, PK/LDH coupled NADH fluorescence; 0.49% of 65,000 active;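 active = the 320 compounds with the highest percent inhibition in the single-dose primary screen, excluding strongly autofluorescent ones, cut at about 32% in these data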;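 also: kinetic rate of NADH fluorescence loss reporting ADP formed by the decarboxylase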
NADH enzymes: blocks coupling enzymes of NAD/NADH assays | AID 774 | 0.02% of 65,000 active | coupled PK/LDH NADH assays, four targets | IC50, µM (highest dose often 10 µM);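 active = single-dose screening hits from any of four coupled enzyme assays that gave an IC50 when retested across doses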;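 also: the DPM-DC format reads NADH fluorescence rather than 340 nm absorbance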
PMK inhibit: S. pneumoniae PMK inhibition; AID 539; inhibition, % at 10 µM; 0.49% of 65,000 active; purified PMK, PK/LDH-coupled NADH absorbance 340 nm;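 active = top-ranked compounds by inhibition in the single 10 µM screen, taking a fixed number of the strongest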
Fluor 339 460: intrinsic fluorescence of library compounds, ex339/em460 – biochemical, MLSMR library, data from DPM-DC assay, artefact control, profiling panel; 5.5% of 65,000 active; compound autofluorescence, ex339/em460 nm, NADH buffer; hits give high values; 1 = no-compound wells, NADH background; fluorescence fold increase at 10 µM;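 active = at 10 µM, mean starting fluorescence two-fold or more over control wells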;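 also: signal is the first read of a kinetic run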
A340 absorber: compound absorbs light at 340 nm. compound absorbance at 340 nm, fold over control. fold change at 10 µM. 65,000 tested, under 10 active;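 active = at 10 µM dose, initial 340 nm absorbance at least 2 fold that of control wells; inactive = change under 2 fold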;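 also: initial absorbance extrapolated from kinetic A340 decline of NADH oxidation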
Of the large screens only hits and unclear results are named; the others gave an inactive call. An excerpt weighted towards active compounds, which were near 6.3% of everything screened.

COc1ccc(-c2ccc(-c3nnc(-c4ccncc4)o3)cc2)cc1	DPM-DC inhibit active, Fluor 339 460 2.35
Cc1cc2nc(NC3=NCN(Cc4ccc5c(c4)OCO5)CN3)nc(C)c2cc1C	none
Cc1ccc(NC(=O)CCSc2nnnn2-c2ccc3c(c2)OCO3)cc1C	none
NC(=O)C1(N2CCCCC2)CCN(C(=O)c2cccn3c(=O)c4cc(Cl)ccc4nc23)CC1	Fluor 339 460 4.9 (not shown: DPM-DC inhibit)
N=c1c(S(=O)(=O)c2ccccc2)cc2c(=O)n3ccccc3nc2n1CC1CCCO1 (configuration not stated)	Fluor 339 460 3.1
COc1ccc(C(=O)Nc2ccccc2C(=O)NC(C(=O)NCc2ccco2)C(C)C)cc1 (configuration not stated)	PMK inhibit 28.0
O=C(NCCC1=CCCCC1)C1CCCN(c2nc3ccccc3o2)C1 (configuration not stated)	none
O=c1[nH]c(NCCO)nc2c1C1(CCCCC1)Cc1ccccc1-2	Fluor 339 460 3.88 (not shown: DPM-DC inhibit)
O=C(Nc1cccc(Cl)c1)c1cnn2cccnc12	none
CCOc1cc(C(=O)N(C)Cc2cc3cc(OC)ccc3[nH]c2=O)cc(OCC)c1OCC	none
CCOC(=O)C1CCCN(Cc2ccccc2C)C1 (configuration not stated)	Spn MK inh 42
Nc1c2c(nc3ccccc13)N(c1ccccc1)CC2	Spn MK inh 42.0, Fluor 339 460 2.27 (not shown: DPM-DC inhibit)
Cc1nc2c(-c3ccccc3)c(C)nn2c(C)c1CCC(=O)N1CCOCC1	none
CC1(c2ccccn2)Nc2ccccc2-c2nc3ccccc3n21 (configuration not stated)	Fluor 339 460 3.8 (not shown: DPM-DC inhibit)
CCCN(C(=O)c1ccccc1N)c1c(C)n(C)n(-c2ccccc2)c1=O	PMK inhibit 29.0
CCOCCn1c(CN2CCOCC2)nc2c1c(=O)[nH]c(=O)n2C	none
CSc1ncc(Cl)c(C(=O)Nc2nnc(SC)s2)n1	DPM-DC inhibit active
COc1ccccc1NC(=O)C(C)NS(=O)(=O)c1ccccc1 (configuration not stated)	none
NC(=O)NC(Cc1ccccc1)C(=O)NCC1(N2CCCCC2)CCCCC1 (configuration not stated)	none
CC1CN(C(=O)c2cccs2)CCN1C(=O)c1cccs1 (configuration not stated)	none
Cc1nn(-c2ccccn2)c2c1-c1nc(N)ncc1CC2	Fluor 339 460 3.62 (not shown: DPM-DC inhibit)
O=C(Cn1cnc2ccccc21)Nc1cc(C(F)(F)F)ccc1N1CCOCC1	none
CC(=O)Nc1ccc(OCC=C(Cl)Cl)cc1	none
COc1ccccc1NC(=O)c1oc2ccccc2c1NC(=O)c1ccco1	Fluor 339 460 5 (not shown: DPM-DC inhibit)
COc1cccc(C(=O)Nc2ccc3nc(N4CCN(c5ncccn5)CC4)cc(C)c3c2)c1OC	none
Cc1ccc(-c2cc(C(F)F)n3ncc(C(=O)N4CCN5CCCC5C4)c3n2)cc1 (configuration not stated)	none
CN(C)C(=O)N1CCC(C(=O)NCc2cccs2)CC1	DPM-DC inhibit active
NC(=O)C1CCCN(C(=O)Nc2cccc3ccccc23)C1 (configuration not stated)	Fluor 339 460 2.3
CC(O)c1nc2ccccc2n1Cc1nnc(-c2ccc(Cl)cc2)o1 (configuration not stated)	none
Cc1ccc(S(=O)(=O)N(Cc2cc3cc4c(cc3[nH]c2=O)OCCO4)CC2CCCO2)cc1 (configuration not stated)	Fluor 339 460 3.46 (not shown: DPM-DC inhibit)
CCN(CC)C(=O)C1CCCN(Cc2ccc(N(C)C)cc2)C1 (configuration not stated)	Spn MK inh 50.0
CN(C(=O)c1cccs1)c1ccccc1C(=O)O	Fluor 339 460 2.2 (not shown: DPM-DC inhibit)
Cc1nnc(NS(=O)(=O)c2ccc(N)cc2)s1	none
O=C(Nc1ccc(N2CCOCC2)c(Cl)c1)C1CCCCC1	none
Cc1ccccc1NC(=O)c1nc[nH]c1C(=O)NCc1ccccc1	none
O=C(C1CCCN(S(=O)(=O)c2cccnc2)C1)N1CCn2c1nc1ccccc12 (configuration not stated)	none
COc1ccc(CN(Cc2cccnc2)S(=O)(=O)c2ccc(-n3cnnn3)c(C)c2)cc1OC	none
O=C(COc1ccc2c3c(c(=O)oc2c1)CCC3)c1ccc2c(c1)OCO2	none
COCC(=O)N(Cc1cc2cc(OC)ccc2[nH]c1=O)c1ccccc1	Fluor 339 460 2.69
CC1CN(S(=O)(=O)c2cccc(C(=O)OCc3cc(=O)oc4cc(O)ccc34)c2)CC(C)O1 (configuration not stated)	Fluor 339 460 3.4 (not shown: DPM-DC inhibit)
CC1CCN(c2ccc(C(=O)O)cc2N)CC1	none
CC1C2CC(CC1(C)C)N(C(=O)Nc1ccc3nccnc3c1)C2 (configuration not stated)	Fluor 339 460 2.2 (not shown: DPM-DC inhibit)
COc1ccc(-c2nnc(SCC(=O)Nc3ncc(C)s3)n2-c2ccccc2)cc1OC	none
Cc1cc(C)n(-c2nc(-n3nc(C)cc3C)c3c4c(sc3n2)COC(C)(C)C4)n1	none
Nc1ncnc2oc(-c3ccco3)c(-c3ccco3)c12	Fluor 339 460 2.4 (not shown: DPM-DC inhibit)
CCC(=O)Nc1c(-c2ccc(OC)cc2)c(=O)c2ccccc2n1C	Fluor 339 460 3.79 (not shown: DPM-DC inhibit)
Cc1nc2cc(NC(=O)N3CC4(C)CC3CC(C)(C)C4)ccc2n1C (configuration not stated)	none
O=C(NC1CS(=O)(=O)CC1NCc1ccccc1)c1ccccc1 (configuration not stated)	none
CCn1c(=N)c(C(=O)NCc2cccnc2)cc2c(=O)n3cccc(C)c3nc21	Fluor 339 460 3.7 (not shown: DPM-DC inhibit)
CCC(=O)Nc1cc2c(cc1C(C)=O)OCCO2	none
COC(=O)c1[nH]c2cc(OC)ccc2c1N	Fluor 339 460 3.8 (not shown: DPM-DC inhibit)
CCOc1ccc(NC(=O)CSc2nnc(C)n2CCCOC)cc1	none
Cc1cccc(NS(=O)(=O)c2ccc(Oc3ccccc3)cc2)n1	Fluor 339 460 2.94
Cc1nn2c(c1-c1ccccc1)NC1=C(C(=O)CCC1)C2c1cccnc1 (configuration not stated)	Fluor 339 460 3.81 (not shown: DPM-DC inhibit)
CCC(Sc1ccccn1)C(=O)Nc1nnc(C)s1 (configuration not stated)	none
CCCn1c(C)nc2c(c1=O)c1nc3ccccc3nc1n2CCC1=CCCCC1	Fluor 339 460 3.8 (not shown: DPM-DC inhibit)
O=C(NCc1cccs1)c1cnn2cccnc12	Fluor 339 460 2.1
c1csc(C2C3=C(Nc4ncnn42)c2ccccc2OC3)c1 (configuration not stated)	Fluor 339 460 2.3
CCSc1nnc(NC(=O)Cc2ccc(OC)c(S(=O)(=O)N3CCOCC3)c2)s1	none
O=C(CSCc1cccc(F)c1)N1CCN(c2ccccc2)CC1	PMK inhibit 25
COc1cc(OC)cc(-c2cc3nc4c(c(N5CCN(c6ncccn6)CC5)n3n2)CCCC4)c1	Fluor 339 460 3.8
Cc1cccn2c(=O)c3cc(C(=O)NCc4ccco4)c(=N)n(CCOCCO)c3nc12	Fluor 339 460 5 (not shown: DPM-DC inhibit)
COCCNC(=O)Cn1nc(C(F)(F)F)c(Cl)c1C	none
CC1(C)Cc2c(C#N)c(SCc3ccccc3)nc(N3CCOCC3)c2CO1	none
Cc1cc(C)n(-c2ccc(C(=O)Nc3nnc(C4CC4)s3)cc2)n1	none
COCc1cc(C)nc(Nc2ccc(C)c(C)c2)c1C#N	none

Source: PubChem
